From PubChem BioAssay
Fam108B inh: mouse Fam108B serine hydrolase inhibitors, primary screen, counter-screen for RBBP9 inhibitor project, biochemical, fluorescence polarization; recombinant Fam108B, FP-Rh probe fluorescence polarization; inhibition, % at 9.51 µM; 0.33% of 300,000 active; AID 1947, 2009;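 active means inhibition above the screen mean inhibition plus 3 SD, computed separately per campaign, cut at about 18% in these data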;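 further: inhibitors lower polarization as less probe binds the enzyme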
PAD4 inh: human PAD4 inhibitors, primary screen, biochemical, fluorescence polarization, 1536-well format; Protein-arginine deiminase type-4 (Homo sapiens), Q9UM07; recombinant PAD4, RCA probe fluorescence polarization; inhibition, % at 6.36 µM; 0.41% of 330,000 active; AID 485272, 2010;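 active means percent inhibition above a cutoff equal to the mean of all tested compounds plus 3 SD, cut at about 15% in these data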;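 further: 0% = PAD4 with RCA probe and DMSO and 100% = probe without PAD4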
Target sequence (Q9UM07 whole entry, looked up): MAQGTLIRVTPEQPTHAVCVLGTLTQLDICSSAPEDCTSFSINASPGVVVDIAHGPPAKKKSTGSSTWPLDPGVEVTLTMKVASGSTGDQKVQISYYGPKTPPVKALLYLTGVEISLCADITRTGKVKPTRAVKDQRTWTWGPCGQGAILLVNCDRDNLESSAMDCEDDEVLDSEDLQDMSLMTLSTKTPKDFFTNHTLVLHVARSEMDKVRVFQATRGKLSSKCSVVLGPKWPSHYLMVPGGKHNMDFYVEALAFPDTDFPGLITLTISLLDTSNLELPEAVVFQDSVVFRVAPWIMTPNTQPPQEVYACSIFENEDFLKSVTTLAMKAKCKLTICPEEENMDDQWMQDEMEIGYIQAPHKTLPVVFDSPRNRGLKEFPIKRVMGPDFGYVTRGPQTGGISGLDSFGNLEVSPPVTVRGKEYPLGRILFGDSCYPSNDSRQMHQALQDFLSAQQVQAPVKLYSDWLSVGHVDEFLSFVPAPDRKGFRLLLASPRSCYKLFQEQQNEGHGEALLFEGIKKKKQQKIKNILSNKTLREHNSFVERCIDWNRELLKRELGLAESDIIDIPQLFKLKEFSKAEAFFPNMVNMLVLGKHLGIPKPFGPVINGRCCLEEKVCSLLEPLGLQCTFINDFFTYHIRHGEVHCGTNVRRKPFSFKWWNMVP
LYPLA1 counter: LYPLA1 inhibitors, primary screen, counter-screen for PME1 inhibitor project, biochemical, fluorescence polarization, FP-Rh probe ABPP. recombinant LYPLA1. inhibition, % at 5.9 µM. AID 2174, 2009. 0.16% of 320,000 active;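 active means inhibition above the mean of all tested compounds plus 3 SD, set per campaign, cut at about 14% in these data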;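 further: inhibitors block serine hydrolase probe labeling of LYPLA1 so polarization falls; 0% = enzyme with DMSO and 100% = wells lacking LYPLA1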
GSTO1 counter: inhibitors of recombinant GSTO1, primary screen, counter-screen for RBBP9 inhibitor project, biochemical, fluorescence polarization; Glutathione S-transferase omega-1 (Homo sapiens), P78417; inhibition, % at 5.96 µM; 1.1% of 300,000 active; activity-based probe fluorescence polarization; AID 1974, 2009;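 active means inhibition above the campaign mean inhibition plus 3 SD, cut at about 35% in these data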;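 further: 0% = GSTO1-1 with DMSO and 100% = wells lacking GSTO1-1 enzyme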
LYPLA2 inh: LYPLA2 inhibitors, primary screen, counter-screen for PME1 inhibitor project, biochemical, fluorescence polarization, FP-Rh probe ABPP. 0.38% of 320,000 active. inhibition, % at 5.9 µM. recombinant LYPLA2. Acyl-protein thioesterase 2 (Homo sapiens), O95372. AID 2177, 2009;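 active means inhibition above the screen-wide mean plus 3 SD, limit set per campaign, cut at about 26% in these data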;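 further: 0% = LYPLA2 with DMSO and 100% = wells lacking LYPLA2 enzyme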
PME-1 primary: PME-1 inhibitors via competitive probe labeling, primary screen, biochemical, fluorescence polarization, FP-Rh probe, HTS. recombinant PME-1. 0.53% of 320,000 active. AID 2130, 2009. Protein phosphatase methylesterase 1 (Homo sapiens), Q9Y570. inhibition, % at 5.9 µM;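 active means inhibition above the campaign mean of all compounds plus 3 SD, cut at about 26% in these data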;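 further: competitive labeling of PME-1 active site by serine hydrolase directed probe; 0% = PME-1 with DMSO and 100% = wells lacking PME-1 enzyme; inhibitors block probe labeling so polarization falls and inhibition rises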
GSTO1 inh conf: GSTO1 inhibitor hit confirmation, counter-screen for RBBP9 inhibitor project, biochemical, fluorescence polarization, triplicate. shares compounds with GSTO1 counter. recombinant GSTO1, probe fluorescence polarization. inhibition, % at 5.96 µM. 54% of 2,400 active. AID 2176, 2009;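 active means inhibition above the primary screen's cutoff, its mean inhibition plus 3 SD, cut at about 35% in these data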;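 further: loss of polarization as inhibitors block binding of rhodamine sulfonate ester activity probe; 0% = GSTO1 with DMSO and 100% = wells lacking GSTO1 enzyme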
GSTO1 recomb ABPP: inhibitors of purified human GSTO1, late-stage follow-up, biochemical, gel ABPP, SE-Rh probe, percent inhibition; shares compounds with GSTO1 counter; recombinant GSTO1, gel ABPP SE-Rh probe fluorescence; inhibition, % at 1 µM; 30% of 130 active;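 active means inhibition of the enzyme GSTO1 above about 75%, limit read from the data; inactive means inhibition below that limit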
* hit, by the source's call; · = not tested or not shown. This is a sample that favours compounds with a hit; in the whole collection about 1.8% have one here.

SMILES | Fam108B inh | PAD4 inh | LYPLA1 counter | GSTO1 counter | LYPLA2 inh | PME-1 primary | GSTO1 inh conf | others
N#CC(=C=[N-])c1nc2ccccc2nc1-[n+]1cccc(NC(=O)c2ccc(F)cc2)c1 | 0 | -1 | 4 | 59* | 3 | 2 | 22
CS(=O)(=O)c1ccc(C(=O)Nc2ccc(-c3nc4ccccc4[nH]3)cc2)cc1 | -9 | -14 | -9 | -2 | -12 | -20 | ·
CC(=NCCCn1ccnc1)c1c(-c2ccccc2)[nH]n(-c2nc3ccccc3s2)c1=O | 4 | 1 | -4 | 57* | -5 | -4 | 5
CCC(C(=O)Nc1cc(Cl)c(OC)cc1OC)c1ccccc1 (configuration not stated) | -3 | -5 | 1 | 2 | 6 | 2 | ·
COc1ccc(NC(=O)c2noc(C(C)C)c2[N+](=O)[O-])cc1 | -3 | -5 | -4 | 33 | -1 | -4 | ·
CC(C)OCCCNC1=C(Cl)C(=O)c2ccccc2C1=O | -2 | -11 | -2 | 64* | -5 | 0 | 9
COC1=CC(=O)CC(C)C12Oc1cc(OC)cc(OC)c1C2=O (configuration not stated) | 0 | 2 | 0 | 47* | 2 | 3 | 33
O=S(=O)(Nc1cccnc1Cl)c1ccc(F)cc1 | 9 | -6 | 2 | -5 | 8 | 1 | ·
COc1cn(-c2ccccc2)nc1C(=O)Nc1ccc(C)cc1Cl | -1 | -4 | 1 | -2 | 2 | -7 | ·
O=C(CCl)Nc1cccc2ncccc12 | -2 | -1 | -5 | 69* | -7 | -1 | 77*
Cc1cc(NC(=O)COc2ccc3ccccc3c2)no1 | 1 | -2 | -1 | 4 | 2 | 0 | ·
C/C(=N\NS(=O)(=O)c1ccc(Cl)c([N+](=O)[O-])c1)c1cc2ccccc2o1 | 6 | 4 | 0 | 40* | 4 | 5 | 14
NC(CO)C(=O)NNCc1ccc(O)c(O)c1O (configuration not stated) | 6 | -11 | -18 | 88* | -31 | -17 | 72*
Oc1ccc(-c2csc(-c3cccnc3)n2)cc1O | -4 | 5 | -2 | 59* | 0 | -6 | 6
COc1ccc(-c2noc(CCC(=O)N3CCN(c4ccc(C(F)(F)F)cc4)CC3)n2)cc1 | · | 0 | · | · | · | · | ·
COC(=O)c1sccc1NC(=O)CN1CCN(c2ccc(F)cc2)CC1 | 5 | -2 | 0 | 7 | 1 | -4 | ·
CCCCn1c(N)c(N(CCOC)C(=O)c2cccc(S(=O)(=O)N(C)c3ccc(C)cc3)c2)c(=O)[nH]c1=O | -1 | 3 | -2 | 7 | -3 | 1 | ·
Nc1nnc2c(n1)CCCC2 | 1 | 9 | 1 | 67* | 6 | 8 | 10
O=C(Cc1ccc2c(c1)OCCO2)c1c(O)cc(O)cc1O | 3 | -5 | 1 | 51* | 6 | -6 | 35
O=c1c(N2CCOCC2)coc2ccccc12 | 0 | 1 | 1 | 1 | 2 | 2 | ·
O=C(Oc1ccc(-c2cnc3ccccc3n2)cc1)c1cc([N+](=O)[O-])ccc1Cl | -1 | 5 | 4 | -5 | 4 | 4 | ·
COc1ccc(Cc2nnc(SCC(=O)Nc3cc(Cl)ccc3C)[nH]c2=O)cc1 | -5 | -1 | -3 | -21 | 0 | 0 | ·
CCN(CC)S(=O)(=O)c1cc(NC(=O)c2ccc3c(c2)NC(=O)C(C)S3)ccc1C (configuration not stated) | · | -4 | -18 | · | -10 | 1 | ·
O=C(Nc1ccc(S(=O)(=O)Nc2nccs2)cc1)c1cccc(F)c1 | 2 | -6 | -6 | -4 | -8 | -3 | ·
Cc1nnc(SCC(=O)c2cc(C)n(-c3c(C)n(C)n(-c4ccccc4)c3=O)c2C)s1 | 6 | 3 | -1 | 38* | -7 | -7 | 27
SMILES | Fam108B inh | PAD4 inh | LYPLA1 counter | GSTO1 counter | LYPLA2 inh | PME-1 primary | GSTO1 inh conf | others
COc1ccc(N(CC2CO2)S(=O)(=O)c2ccccc2)cc1 (configuration not stated) | 0 | 5 | 0 | 70* | -1 | 0 | 86* | GSTO1 recomb ABPP=19
Cc1ccc([N+](=O)[O-])cc1NC(=O)CSc1nncc2ccccc12 | 0 | -1 | -5 | 14 | -3 | 5 | ·
COC(=O)c1sccc1NC(=O)Nc1ccc(F)cc1F | 1 | -6 | -2 | 3 | -4 | -1 | ·
Cc1ccc(C)n1-c1ccc(N(C)C)cc1 | 4 | 0 | 3 | 46* | -1 | -5 | 6
Cc1cc(C)cc(NS(=O)(=O)c2cccs2)c1 | 2 | 3 | 0 | 2 | -5 | 0 | ·
O=C(NCCCn1ccnc1)c1ccc(Br)o1 | -2 | -2 | 5 | 0 | 2 | -1 | ·
CCC(NC(C)C)C(O)c1ccc(O)c(O)c1 (configuration not stated) | -2 | -3 | 0 | 50* | -1 | -6 | 2
COc1ccccc1C(=O)NC(=O)COC(=O)CCOc1ccc(C)cc1 | -2 | 1 | -4 | 4 | 0 | 6 | ·
C/C(=C/c1oc2ccc(O)cc2c1[N+](=O)[O-])N(C)C | 2 | -2 | 0 | 51* | 1 | 7 | 9
N#CC(=C=[N-])c1nc2ccccc2nc1-[n+]1cccc(NC(=O)c2cccs2)c1 | 8 | -12 | 4 | 54* | 2 | 10 | 19
CCN(CC(=O)NCc1ccc(Cl)cc1)C(=O)c1cc(S(=O)(=O)N2CCOCC2)ccc1C | · | 1 | · | · | · | · | ·
COC(=O)CCCC1=CC2=C(c3ccccc3)C(=O)C(C)(OC(=O)C3CCCC3)C(=O)C2=CN1C1CCCCC1 (configuration not stated) | 4 | -5 | -2 | 38* | -4 | 4 | 17
COc1ccc(OC)c(-c2csc(NC(=O)CSc3ccc(Br)cc3)n2)c1 | 17 | -1 | -17 | -3 | -10 | -1 | ·
CCOC(=O)N1CCN(C(=O)c2cn(CC)c3ccc(S(=O)(=O)N4CCCCC4)cc3c2=O)CC1 | -6 | -9 | 3 | -4 | 1 | -2 | ·
